Screening data from PubChem.
The list is not random: actives were taken first. Their share in the collection is about 7.9%.
MCF10A rereplic: induces DNA re-replication in MCF 10a normal breast cells; hit rate 2.9% among 350,000; MCF 10A DNA re-replication, Hoechst nuclear intensity, 48 h; Potency, µM (top dose mostly 46.1 µM), for the others: top-dose activity, positive = re-replication, most hits filed as activators; also: % of control where 0% means no effect; nearly all actives have a fitted effect of over 50% in size
KB-V1 MDR tox: kills drug-selected multidrug resistant KB-V1 cells; KB-V1 MDR cells viability, CellTiter-Glo, 72 h; Potency, µM (series often up to 46.1 µM), most hits filed as cytotoxic; hit rate 3.4% among 400,000; also: % is scaled to controls: 0 for no effect and ±100 for the full control effect; nearly all actives have a fitted effect of over 60% in size
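Compound-treated KB-V1 multidrug-resistant cells, 72 h, 37 degrees C; viability by CellTiter-Glo. Fitted qHTS curves give the values.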
HT1080 IDH1KD tx: kills HT-1080 cells with IDH1 knockdown | HT-1080 IDH1 knockdown viability, ATP luminescence, 48 h | Potency, µM (doses to about 46.1 µM), inactives show at the top dose activity, negative = toxicity, actives largely listed as cytotoxic | hit rate 2% among 360,000;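 also: 0% = DMSO wells and -100% = cell-free medium wells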
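Viability of IDH1-knockdown HT-1080 fibrosarcoma cells was assessed by CellTiter-Glo after 48 h at 37 °C with titrated compound; concentration-effect curves were classified by fit quality and response size.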
HT1080-NT tox: kills 2HG-producing HT-1080-NT fibrosarcoma cells. HT-1080-NT fibrosarcoma viability, CellTiter-Glo ATP luminescence, 48 h. Potency, µM (doses to about 46.1 µM), inactives show at the top dose activity, negative = less viability, usual class: cytotoxic. hit rate 1.6% among 360,000. AID 686970;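 also: NT is the 2HG producing partner of a matched IDH1 knockdown line; 0% = DMSO-treated cells and -100% = media-only wells without cells; nearly all actives have a fitted effect of over 55% in size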
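Viability by CellTiter-Glo luminescence after 48 h compound exposure at 37C of HT-1080-NT cells (750/well, RPMI, 5% FBS). % activity scaled between DMSO wells and medium-only wells, then curve-fitted and categorized by curve class.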
KB-3-1 cytotox: KB-3-1 parental cell cytotoxicity; hit rate 1.4% among 400,000; AID 1347075; Potency, µM (doses to about 46.1 µM), hits mostly cytotoxic; KB-3-1 viability, CellTiter-Glo ATP luminescence, 72 h; also: % is scaled to controls: 0 for no effect and ±100 for the full control effect; nearly all actives have a fitted effect of over 60% in size
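KB-3-1 cells, DMEM (no phenol red) + 10% FBS; compound by pin transfer, 72 h, 37 °C. Readout: CellTiter-Glo luminescence after 10 min. Data normalized, curve-fitted.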
SW480 rerep: inducers of DNA re-replication in SW480 colon cancer cells; Potency, µM (doses to about 46.1 µM), without a hit: at the highest dose re-replication activation, actives largely listed as activators; hit rate 1.8% among 340,000; SW480 DNA re-replication, Hoechst DNA content imaging, 48 h; also: % of control where 0% means no effect; nearly all actives have a fitted effect of over 55% in size
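First, 250 cells per well were seeded. Next, compound or vehicle (23 nL) was pinned in, plates sat 48 hr at 37 C. Finally Hoechst was added for 40 min before fluorescence scanning.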
Starred values were filed as active, the others as inactive; i = inactive; ? = inconclusive; / = no result given; ! = a repeat was not active; [ ] = another dose, or the depositor's remark. Calls follow the shape of the dose curve; as a rule, active = well fitted curve in the direction sought with a large enough effect; inconclusive = small, poorly fitted or top-dose-only effect, or another doubt; inactive = no such curve, though single readings can be large; an effect the other way counts as inactive or inconclusive. Potency is read from the fitted curve at half-maximal effect.

SMILES	MCF10A rereplic	KB-V1 MDR tox	HT1080 IDH1KD tx	HT1080-NT tox	KB-3-1 cytotox	SW480 rerep
CNC(=S)N(CCc1c(C)[nH]c2ccc(C)cc12)Cc1cccs1	3.7µM*	?	-15%	-19%	i	30%
COc1cccc(C2c3c(-c4ccccc4O)n[nH]c3C(=O)N2CCc2ccc(OC)c(OC)c2)c1 (centres undefined)	/	i	/	/	i	/
CCOC(=O)CN1N=C(/C=C/c2ccc(C(C)C)cc2)CCC1=O	2%	2.3µM*	-11%	-8%	7.3µM*	-5%
Cc1csc(NC(=O)c2cc3c(s2)CCCCC3)n1	16µM*	?	?	?	i	12%
CCc1cnc2c(c1SCc1cc(OC)cc(OC)c1)c(=O)n(C)c(=O)n2C	/	i	/	/	i	/
CCOC(=O)C1CCN(CC(=O)N2CCCc3c2c(=O)oc2ccc(OCc4ccccc4)cc32)CC1	/	i	/	/	i	/
O=C(NCC(c1cccnc1)N1CCOCC1)C(=O)Nc1cccc(Cl)c1 (centres undefined)	/	i	/	/	i	/
O=C(CSc1ncnc2nc[nH]c12)N1CCOCC1	8.2µM*	i	4%	4%	i	18µM*
COc1ccc(-c2cnn3c4c(c(C)nc23)CCN4C(C)C)cc1OC	?	2.1µM*	22%	3%	i	?
Cc1ccc(-c2[nH]nc(N)c2N=Nc2ccccc2C)cc1	?	?	18µM*	?	?	?
Cc1nc(N)nc(C)c1Cc1ccccc1	-5%	i	-1%	-2%	i	-5%[9.22 µM]
O=S(=O)(c1ccc2c(c1)OCCO2)N1CCN(c2nc(-c3cccs3)nc3ccccc23)CC1	/	/	18%	6%	/	/
O=C(Nc1ccccc1Cl)c1cc2c(-c3ccccc3)nn(-c3ccccc3)c2s1	/	i	/	/	i	/
COc1ccc(C(=O)Nc2ccc(S(=O)(=O)N3CCc4ccccc43)cc2)cc1	?	2.6µM*	?	-3%	2.9µM*	6%
Cc1cc(C)c(C)c(OCC(=O)Nc2ccc(S(=O)(=O)Nc3nc(C)cc(C)n3)cc2)c1	/	i	/	/	i	/
CCOc1ccc(C(=O)c2cn(Cc3ccccc3)c3c(F)cc(F)cc3c2=O)cc1	/	i	/	/	i	/
CC1=NN(c2nc3ccccc3[nH]2)C(=O)/C1=C/N(C)C	2%	?	2.9µM*	21µM*	5.8µM*	3%
C/C=C/c1cc(CN2CCN(c3ccccc3)CC2)c(O)c(OC)c1	?	i	-24%	?	?	11%
Cc1cc(C)c2cccnc2c1O	/	i	/	/	i	/
CCOc1cc(S(=O)(=O)NCCc2ccc(OC)c(OC)c2)c(OCC)cc1-n1cnnn1	13%	i	12%	5%	i	0%
COC(=O)c1c(NC(=O)Cn2cnc([N+](=O)[O-])n2)sc2c1CCC(C)C2 (centres undefined)	?	16µM*	8%	9%	i	13%
O=C1C(=O)c2c(ccc3ccccc23)-c2ccccc21	1.8µM*	4.1µM*	1.8µM*	4.6µM*	4.1µM*	9.2µM*
CCCCc1c(-c2ccccc2F)ncn1CCc1ccccc1OC	/	15µM*	?	?	?	/
Fc1ccc(-c2nc3ccc(Br)cn3c2Cc2ccccc2C(F)(F)F)cc1	/	?	2%	-25%	i	/
Cc1ccc2nc(-c3ccc(N)cc3)sc2c1	21%	i	-3%	-14%	?	13%
SMILES	MCF10A rereplic	KB-V1 MDR tox	HT1080 IDH1KD tx	HT1080-NT tox	KB-3-1 cytotox	SW480 rerep
CCCc1nc2ccccc2c(=O)n1NC(=O)c1c(O)c2ccccc2n(C)c1=O	15%	5.8µM*	0%	0%	15µM*	8%
Cc1ccc(N(CN2CCCC2=O)C(=O)c2ccc(C)c(C)c2)cc1	5%	8.2µM*	0%	6%	i	-8%
Cc1ccc(-n2ncc(C(=O)NCc3ccco3)c2C2CCN(C(=O)OC(C)(C)C)CC2)cc1	/	i	/	/	i	/
CCN(Cc1ccccc1)S(=O)(=O)c1ccc(F)c(C(=O)Nc2cc(C(F)(F)F)ccc2Cl)c1	/	i	/	/	i	/
CC(OC(=O)c1cc(-c2cccnc2)nc2ccccc12)C(=O)Nc1ccc2ccccc2c1 (centres undefined)	16µM*	i	12%	1%	i	2%
O=Cc1s/c(=N\S(=O)(=O)c2ccccc2)n(CCCCl)c1Cl	?	i	7.3µM*	7.3µM*	?	8.2µM*
COc1ccc(/C=C/c2onc(C)c2S(=O)(=O)N2CCC(C(=O)N3CCC(C)CC3)CC2)cc1	?	i	-25%	-26%	21µM*!	16%
Cc1cc(C)c(O)c(CN(C)Cc2cc(Cl)cc(Cl)c2O)c1	1.6µM*	?	?	?	?	?
O=C(C[n+]1cc(-c2ccccc2)n2c1CCC2)Nc1nc(-c2ccc(F)cc2)cs1	8%	i	-7%	-10%	21µM*	0%
CCC(c1nnnn1-c1ccc2c(c1)OCCO2)N1CCN(c2ncccc2C(F)(F)F)CC1 (centres undefined)	/	?	?	-11%	?	/
CSc1nc(=O)c2c(n1C)NC(=O)CC2c1cc(F)cc(F)c1 (centres undefined)	/	i	/	/	i	/
O=C(/C=C/c1ccc2c(c1)OCO2)NCCS(=O)(=O)N1CCN(c2ccccc2)CC1	/	i	7.3µM*	?	?	/
CCCCN(CC)C(=O)Cc1ccccc1OC	14%	?	-4%	-4%	i	1%
Cc1nc2ccccc2c(=O)n1NC(=O)COc1ccccc1	?	i	1%	10%	i	-4%
O=C(CSc1nnc(Cn2nnc3ccccc32)o1)Nc1cccc(Cl)c1	8%	i	14%	15%	i	-3%
N=c1c(C(=O)NC2CCCCC2)cc2c(=O)n3ccccc3nc2n1Cc1ccco1	?	i	6%	-6%	i	21µM*
O=C(CSc1nnc2c(n1)[nH]c1ccc(F)cc12)Nc1ccccc1F	-1%	i	2%	15%	i	-8%
COc1ccc(C(=O)NC(c2ccc(OC)c(OC)c2)c2cc(Cl)c3cccnc3c2O)cc1 (centres undefined)	/	i	/	/	i	/
Cc1nnc2n(-c3ccccc3)c(=O)c3c4c(sc3n12)CC(C)CC4 (centres undefined)	4%	8.2µM*	-2%	4%	i	-2%
C[C@@H]1CCCCO[C@@H](CN(C)CC2CCCCC2)[C@@H](C)CN([C@H](C)CO)C(=O)c2cc(NS(=O)(=O)c3ccc(Cl)cc3)ccc2O1	/	?	?	16µM*	?	/
CCOc1ccc2nc(NC(=O)c3cc(=O)c4cc(C)cc(C)c4o3)sc2c1	/	i	/	/	i	/
CN1CCc2cccc3c2[C@@H]1Cc1ccc(O)c(O)c1-3	?	?	23µM*	23µM*	?	3.7µM*
